This passage reports binding signal results from PMC7862700, “An all-to-all approach to the identification of sequence-specific readers for epigenetic DNA modifications on cytosine”.

Common to all, as to assay: DAPPL (digital affinity profiling via proximity ligation, sequencing); 10 mM Tris-HCl pH 7.5, 50 mM NaCl, 1 mM DTT, 4% glycerol, room temperature, 30 min; GST-TFs on glutathione beads, 16-mer random dsDNA library, 0.1% formaldehyde crosslink after washing; high values mean tight binding
One experiment deals with T1, FEV (Homo sapiens, UniProt Q99581 1-238).
T1 sequence: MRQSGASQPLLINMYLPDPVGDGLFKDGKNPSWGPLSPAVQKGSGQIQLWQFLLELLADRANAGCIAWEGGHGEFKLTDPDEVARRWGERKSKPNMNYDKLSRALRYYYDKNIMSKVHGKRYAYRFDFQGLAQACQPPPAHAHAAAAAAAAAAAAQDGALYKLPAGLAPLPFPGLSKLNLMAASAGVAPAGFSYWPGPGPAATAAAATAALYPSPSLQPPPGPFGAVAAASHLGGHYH
The note with it: protein: recombinant; tags: N-terminal GST; dsDNA, one strand shown. The gist of the method:
(§1)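 A tag-only sample was pooled with DNA-barcoded human transcription factors that had been expressed in yeast as GST fusions and captured on glutathione beads. The pools were incubated for 30 min at room temperature with 200 nmole of a random double-stranded 16-mer DNA library in Tris/NaCl/DTT/glycerol buffer, then washed, crosslinked with 0.1% formaldehyde, proximity-ligated (BsaI/T4 ligase, 1 h, 37 °C), PCR-amplified and sequenced on an Illumina NextSeq500. Binding signal is each hexamer's read frequency for a factor divided by its frequency for the tag-only sample.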

Another experiment deals with ETV5 (Homo sapiens, UniProt P41161 1-510). The note with it: protein: recombinant; tags: N-terminal GST; dsDNA, one strand shown. The gist of the method:
as §1

The next experiment addresses HSF1 (Homo sapiens, UniProt Q00613 1-529). The note with it: protein: recombinant; tags: N-terminal GST; chain copies: 3; dsDNA, one strand shown. The gist of the method: as §1
Another experiment has as its target T2, SPIC (Homo sapiens, UniProt Q8N5J4 1-248).
T2 sequence: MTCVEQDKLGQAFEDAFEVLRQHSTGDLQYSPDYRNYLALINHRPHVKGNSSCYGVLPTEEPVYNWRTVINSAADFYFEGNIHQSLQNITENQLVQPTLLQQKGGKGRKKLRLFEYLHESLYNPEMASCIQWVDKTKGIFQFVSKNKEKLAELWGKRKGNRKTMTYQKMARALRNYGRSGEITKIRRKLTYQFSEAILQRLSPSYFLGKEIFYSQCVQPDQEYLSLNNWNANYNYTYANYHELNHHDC
To be noted: protein: recombinant; tags: N-terminal GST; dsDNA, one strand shown. The gist of the method: as §1

In the next experiment the target is ELF4 (Homo sapiens, UniProt Q99607 1-663). The note with it: protein: recombinant; tags: N-terminal GST; dsDNA, one strand shown. The gist of the method:
as §1

In another experiment the target is T3, ELK4 (Homo sapiens, UniProt P28324-2 1-405).
T3 sequence: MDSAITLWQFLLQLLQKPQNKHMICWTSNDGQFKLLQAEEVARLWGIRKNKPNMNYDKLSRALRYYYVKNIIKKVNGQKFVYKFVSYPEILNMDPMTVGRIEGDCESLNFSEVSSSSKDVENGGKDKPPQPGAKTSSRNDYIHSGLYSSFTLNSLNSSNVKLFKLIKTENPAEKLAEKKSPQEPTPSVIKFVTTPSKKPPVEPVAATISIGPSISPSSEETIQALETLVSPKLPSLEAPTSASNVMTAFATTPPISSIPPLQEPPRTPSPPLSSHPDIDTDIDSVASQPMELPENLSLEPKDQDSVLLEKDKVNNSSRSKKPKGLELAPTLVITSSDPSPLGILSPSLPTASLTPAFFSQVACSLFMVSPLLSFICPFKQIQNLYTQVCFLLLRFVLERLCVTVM
The note with it: protein: recombinant; tags: N-terminal GST; dsDNA, one strand shown. The gist of the method: as §1

For the next experiment, the target named is T4, ETV2 (Homo sapiens, UniProt O00321 1-342).
T4 sequence: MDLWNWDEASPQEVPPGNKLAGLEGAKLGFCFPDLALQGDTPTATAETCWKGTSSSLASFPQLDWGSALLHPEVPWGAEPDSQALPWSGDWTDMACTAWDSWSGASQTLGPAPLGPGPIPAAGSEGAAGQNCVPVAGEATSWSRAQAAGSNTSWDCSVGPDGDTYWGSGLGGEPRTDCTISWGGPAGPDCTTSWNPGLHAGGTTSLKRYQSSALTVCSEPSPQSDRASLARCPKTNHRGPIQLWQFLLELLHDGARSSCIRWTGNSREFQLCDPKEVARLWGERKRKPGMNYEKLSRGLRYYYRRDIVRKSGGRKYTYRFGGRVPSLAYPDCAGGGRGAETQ
To be noted: protein: recombinant; tags: N-terminal GST; dsDNA, one strand shown. The gist of the method:
as §1

In the next experiment the target is T5, ELF3 (Homo sapiens, UniProt P78545 1-371).
T5 sequence: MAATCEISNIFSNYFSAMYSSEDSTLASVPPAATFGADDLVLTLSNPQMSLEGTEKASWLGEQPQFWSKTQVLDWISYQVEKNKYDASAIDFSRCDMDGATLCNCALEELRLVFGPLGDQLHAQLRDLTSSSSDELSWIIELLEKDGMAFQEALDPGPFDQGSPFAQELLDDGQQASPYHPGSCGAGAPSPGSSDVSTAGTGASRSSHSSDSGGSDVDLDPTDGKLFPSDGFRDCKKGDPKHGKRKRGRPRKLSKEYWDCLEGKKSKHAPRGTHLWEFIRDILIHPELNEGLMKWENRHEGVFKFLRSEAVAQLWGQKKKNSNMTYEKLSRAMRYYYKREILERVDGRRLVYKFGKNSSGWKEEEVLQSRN
The note with it: protein: recombinant; tags: N-terminal GST; dsDNA, one strand shown. The gist of the method: as §1

In the next experiment the target is CRX (Homo sapiens, UniProt O43186 1-299). The note with it: protein: recombinant; tags: N-terminal GST; dsDNA, one strand shown. The gist of the method: as §1
Chain of CRX (O43186 whole entry): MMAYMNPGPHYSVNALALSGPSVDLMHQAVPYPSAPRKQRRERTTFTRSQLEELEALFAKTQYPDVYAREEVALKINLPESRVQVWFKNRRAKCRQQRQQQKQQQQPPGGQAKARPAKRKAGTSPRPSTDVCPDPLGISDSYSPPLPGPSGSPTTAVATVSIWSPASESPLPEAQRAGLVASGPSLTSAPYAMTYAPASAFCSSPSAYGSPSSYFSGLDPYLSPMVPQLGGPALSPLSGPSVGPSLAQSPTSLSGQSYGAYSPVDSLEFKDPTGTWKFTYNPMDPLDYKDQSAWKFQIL
A further experiment has as its target ETV1 (Homo sapiens, UniProt P50549 1-477). To be noted: protein: recombinant; tags: N-terminal GST; dsDNA, one strand shown. The gist of the method:
as §1

For the next experiment, the target named is T6, ERF (Homo sapiens, UniProt P50548 1-548).
T6 sequence: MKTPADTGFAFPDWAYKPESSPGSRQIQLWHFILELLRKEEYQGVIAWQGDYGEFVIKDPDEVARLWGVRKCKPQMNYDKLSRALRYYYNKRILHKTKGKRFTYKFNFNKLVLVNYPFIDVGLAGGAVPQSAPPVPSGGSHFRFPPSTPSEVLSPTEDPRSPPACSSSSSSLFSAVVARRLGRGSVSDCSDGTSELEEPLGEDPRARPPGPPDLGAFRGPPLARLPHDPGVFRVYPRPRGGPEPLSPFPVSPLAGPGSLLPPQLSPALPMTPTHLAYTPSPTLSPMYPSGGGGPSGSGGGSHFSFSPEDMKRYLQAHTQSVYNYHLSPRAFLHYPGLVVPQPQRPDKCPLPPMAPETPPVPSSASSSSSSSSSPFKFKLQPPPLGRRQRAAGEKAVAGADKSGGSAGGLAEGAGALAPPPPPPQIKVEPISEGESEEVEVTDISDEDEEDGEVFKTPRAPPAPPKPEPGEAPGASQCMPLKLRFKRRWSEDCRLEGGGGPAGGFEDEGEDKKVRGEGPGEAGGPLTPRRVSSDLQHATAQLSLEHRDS
To be noted: protein: recombinant; tags: N-terminal GST; dsDNA, one strand shown. The gist of the method: as §1

In a further experiment the target is T7, ETV3L (Homo sapiens, UniProt Q6ZN32 1-361).
T7 sequence: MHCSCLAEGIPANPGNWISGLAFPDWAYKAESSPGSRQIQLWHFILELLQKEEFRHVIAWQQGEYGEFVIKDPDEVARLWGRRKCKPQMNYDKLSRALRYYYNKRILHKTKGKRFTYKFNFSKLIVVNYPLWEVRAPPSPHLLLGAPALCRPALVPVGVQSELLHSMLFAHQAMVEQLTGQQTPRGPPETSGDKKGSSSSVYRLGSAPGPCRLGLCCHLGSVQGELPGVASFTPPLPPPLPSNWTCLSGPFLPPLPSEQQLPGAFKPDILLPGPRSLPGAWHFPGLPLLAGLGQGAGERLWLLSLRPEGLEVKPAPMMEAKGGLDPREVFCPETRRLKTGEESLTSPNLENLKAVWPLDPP
The note with it: protein: recombinant; tags: N-terminal GST; dsDNA, one strand shown. The gist of the method:
as §1

The target in another experiment is T8, ETS2 (Homo sapiens, UniProt P15036 1-469).
T8 sequence: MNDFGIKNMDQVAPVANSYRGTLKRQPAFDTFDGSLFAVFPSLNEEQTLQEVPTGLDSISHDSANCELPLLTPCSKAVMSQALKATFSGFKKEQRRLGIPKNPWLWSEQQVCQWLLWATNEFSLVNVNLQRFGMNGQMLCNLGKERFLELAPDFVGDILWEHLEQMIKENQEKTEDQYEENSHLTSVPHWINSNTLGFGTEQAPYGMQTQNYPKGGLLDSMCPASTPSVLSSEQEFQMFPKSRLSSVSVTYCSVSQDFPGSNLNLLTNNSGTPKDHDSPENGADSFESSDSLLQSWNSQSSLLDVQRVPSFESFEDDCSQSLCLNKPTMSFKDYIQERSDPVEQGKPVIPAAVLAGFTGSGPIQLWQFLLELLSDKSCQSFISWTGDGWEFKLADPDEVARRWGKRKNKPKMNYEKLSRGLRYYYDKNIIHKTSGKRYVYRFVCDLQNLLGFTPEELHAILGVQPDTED
The note with it: protein: recombinant; tags: N-terminal GST; dsDNA, one strand shown. The gist of the method: as §1

The target in another experiment is T9, SPDEF (Homo sapiens, UniProt O95238 1-335).
T9 sequence: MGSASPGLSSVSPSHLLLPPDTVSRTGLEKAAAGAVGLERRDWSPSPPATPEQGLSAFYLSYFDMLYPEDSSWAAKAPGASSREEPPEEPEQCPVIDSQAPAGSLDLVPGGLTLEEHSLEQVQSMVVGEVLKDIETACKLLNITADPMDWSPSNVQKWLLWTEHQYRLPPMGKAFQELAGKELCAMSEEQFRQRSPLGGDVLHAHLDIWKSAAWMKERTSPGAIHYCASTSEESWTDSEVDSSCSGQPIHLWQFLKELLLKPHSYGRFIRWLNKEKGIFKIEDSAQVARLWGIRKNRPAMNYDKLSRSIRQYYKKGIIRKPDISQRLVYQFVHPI
To be noted: protein: recombinant; tags: N-terminal GST; dsDNA, one strand shown. The gist of the method:
as §1

For another experiment, the target named is T10, ETV7 (Homo sapiens, UniProt Q9Y603 1-341).
T10 sequence: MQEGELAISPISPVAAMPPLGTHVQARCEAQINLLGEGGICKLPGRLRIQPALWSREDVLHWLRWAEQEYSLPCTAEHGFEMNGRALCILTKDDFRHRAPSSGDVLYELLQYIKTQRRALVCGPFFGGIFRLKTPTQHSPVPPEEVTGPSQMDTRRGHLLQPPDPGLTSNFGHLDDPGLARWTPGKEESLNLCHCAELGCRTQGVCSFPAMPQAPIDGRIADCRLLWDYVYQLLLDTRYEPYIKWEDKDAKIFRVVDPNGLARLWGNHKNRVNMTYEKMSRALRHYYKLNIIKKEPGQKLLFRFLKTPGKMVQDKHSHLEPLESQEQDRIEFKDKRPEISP
The note with it: protein: recombinant; tags: N-terminal GST; dsDNA, one strand shown. The gist of the method:
as §1

The next experiment concerns the target T11, ELF5 (Homo sapiens, UniProt Q9UKW6-2 1-255).
T11 sequence: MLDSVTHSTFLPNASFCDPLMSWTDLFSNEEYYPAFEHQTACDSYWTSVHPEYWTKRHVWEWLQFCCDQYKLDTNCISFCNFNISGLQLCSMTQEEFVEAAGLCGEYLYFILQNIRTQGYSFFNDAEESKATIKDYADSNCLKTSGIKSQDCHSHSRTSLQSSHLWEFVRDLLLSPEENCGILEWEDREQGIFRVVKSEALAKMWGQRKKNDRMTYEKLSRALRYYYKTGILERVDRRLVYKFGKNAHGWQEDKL
The note with it: protein: recombinant; tags: N-terminal GST; dsDNA, one strand shown. The gist of the method: as §1

The next experiment concerns the target T12, ETV3 (Homo sapiens, UniProt P41162-2 1-143).
T12 sequence: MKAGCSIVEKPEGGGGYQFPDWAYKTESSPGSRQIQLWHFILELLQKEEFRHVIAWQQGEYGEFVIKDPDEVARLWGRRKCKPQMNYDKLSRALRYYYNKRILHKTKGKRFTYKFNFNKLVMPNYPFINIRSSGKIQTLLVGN
The note with it: protein: recombinant; tags: N-terminal GST; dsDNA, one strand shown. The gist of the method:
as §1

For the next experiment, the target named is ETV6 (Homo sapiens, UniProt P41212 1-452). To be noted: protein: recombinant; tags: N-terminal GST; dsDNA, one strand shown. The gist of the method:
as §1

Chain of ETV1 (P50549 whole entry): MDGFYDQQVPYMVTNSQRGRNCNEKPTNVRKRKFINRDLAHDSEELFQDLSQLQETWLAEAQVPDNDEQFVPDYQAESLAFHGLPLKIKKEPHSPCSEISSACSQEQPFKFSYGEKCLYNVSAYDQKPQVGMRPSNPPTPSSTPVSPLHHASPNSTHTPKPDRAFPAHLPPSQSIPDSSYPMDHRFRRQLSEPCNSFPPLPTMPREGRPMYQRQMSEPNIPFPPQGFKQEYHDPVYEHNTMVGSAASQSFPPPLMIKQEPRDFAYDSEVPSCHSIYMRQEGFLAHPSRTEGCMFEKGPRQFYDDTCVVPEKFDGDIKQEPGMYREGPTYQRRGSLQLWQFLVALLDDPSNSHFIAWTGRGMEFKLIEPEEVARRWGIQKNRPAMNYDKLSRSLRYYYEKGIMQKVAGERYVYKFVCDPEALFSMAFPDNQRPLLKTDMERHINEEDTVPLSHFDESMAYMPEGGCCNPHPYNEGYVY
Chain of ETV6 (P41212 whole entry): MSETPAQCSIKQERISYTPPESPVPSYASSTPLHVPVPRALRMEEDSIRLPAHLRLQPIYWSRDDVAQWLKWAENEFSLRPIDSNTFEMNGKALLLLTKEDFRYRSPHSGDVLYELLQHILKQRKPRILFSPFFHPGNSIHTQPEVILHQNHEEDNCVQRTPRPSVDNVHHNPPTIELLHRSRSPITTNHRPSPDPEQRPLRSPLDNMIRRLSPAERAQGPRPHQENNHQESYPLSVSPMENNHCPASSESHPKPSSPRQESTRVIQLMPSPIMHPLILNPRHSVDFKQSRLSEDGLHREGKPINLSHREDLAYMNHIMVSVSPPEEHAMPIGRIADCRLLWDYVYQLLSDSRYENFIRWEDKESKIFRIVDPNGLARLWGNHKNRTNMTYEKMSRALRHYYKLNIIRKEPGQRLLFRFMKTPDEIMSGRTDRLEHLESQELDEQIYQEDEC
Chain of ETV5 (P41161 whole entry): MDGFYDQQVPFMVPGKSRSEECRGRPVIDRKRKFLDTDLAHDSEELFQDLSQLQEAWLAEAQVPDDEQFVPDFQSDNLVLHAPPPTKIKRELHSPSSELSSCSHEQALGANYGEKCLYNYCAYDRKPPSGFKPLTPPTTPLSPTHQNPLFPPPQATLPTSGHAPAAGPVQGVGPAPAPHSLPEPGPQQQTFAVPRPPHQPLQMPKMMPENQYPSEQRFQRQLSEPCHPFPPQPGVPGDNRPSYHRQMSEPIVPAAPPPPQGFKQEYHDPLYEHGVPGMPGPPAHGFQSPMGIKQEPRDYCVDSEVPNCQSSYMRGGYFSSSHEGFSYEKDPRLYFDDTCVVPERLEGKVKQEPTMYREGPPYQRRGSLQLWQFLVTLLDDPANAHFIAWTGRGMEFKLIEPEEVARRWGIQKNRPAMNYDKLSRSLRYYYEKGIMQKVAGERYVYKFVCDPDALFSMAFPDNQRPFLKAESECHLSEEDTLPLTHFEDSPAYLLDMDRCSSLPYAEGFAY
Chain of HSF1 (Q00613 whole entry): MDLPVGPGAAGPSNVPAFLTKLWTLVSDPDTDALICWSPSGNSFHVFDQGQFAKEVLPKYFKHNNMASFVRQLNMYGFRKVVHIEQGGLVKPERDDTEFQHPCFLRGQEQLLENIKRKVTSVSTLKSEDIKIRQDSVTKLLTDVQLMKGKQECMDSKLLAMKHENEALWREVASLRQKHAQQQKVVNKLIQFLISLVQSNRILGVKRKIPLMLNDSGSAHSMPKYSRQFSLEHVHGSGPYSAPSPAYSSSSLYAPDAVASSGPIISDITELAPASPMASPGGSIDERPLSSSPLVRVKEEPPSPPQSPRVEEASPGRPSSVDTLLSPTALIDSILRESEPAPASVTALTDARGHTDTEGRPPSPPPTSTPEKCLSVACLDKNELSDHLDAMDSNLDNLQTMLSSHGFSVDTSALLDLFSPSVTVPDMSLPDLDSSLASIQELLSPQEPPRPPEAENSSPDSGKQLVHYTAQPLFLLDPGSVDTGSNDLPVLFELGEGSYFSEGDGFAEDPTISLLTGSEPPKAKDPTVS
Chain of ELF4 (Q99607 whole entry): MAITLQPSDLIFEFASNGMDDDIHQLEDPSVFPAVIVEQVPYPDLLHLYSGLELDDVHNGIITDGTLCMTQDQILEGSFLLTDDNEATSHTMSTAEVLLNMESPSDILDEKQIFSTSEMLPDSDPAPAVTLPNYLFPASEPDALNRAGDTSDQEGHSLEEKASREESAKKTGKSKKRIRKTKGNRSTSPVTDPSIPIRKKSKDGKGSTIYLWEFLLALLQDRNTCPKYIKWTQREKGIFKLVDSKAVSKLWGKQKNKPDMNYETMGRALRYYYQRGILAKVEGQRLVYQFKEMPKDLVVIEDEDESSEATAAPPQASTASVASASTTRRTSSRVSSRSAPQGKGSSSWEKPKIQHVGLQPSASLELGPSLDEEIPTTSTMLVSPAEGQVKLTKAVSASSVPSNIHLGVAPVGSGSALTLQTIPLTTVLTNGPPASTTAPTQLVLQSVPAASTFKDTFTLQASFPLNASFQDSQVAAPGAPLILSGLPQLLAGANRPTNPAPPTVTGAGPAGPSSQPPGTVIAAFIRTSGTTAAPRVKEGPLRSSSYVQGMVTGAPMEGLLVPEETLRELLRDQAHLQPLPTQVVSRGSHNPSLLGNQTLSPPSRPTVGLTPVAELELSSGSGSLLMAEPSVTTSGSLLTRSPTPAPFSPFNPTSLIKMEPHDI

Take CCAATC: the binding signal with FEV is 1.11 fold enrichment (6-mer frequency, TF over GST control); with ETV5, 1.16 fold enrichment (6-mer frequency, TF over GST control); with HSF1 it was 1.13 fold enrichment (6-mer frequency, TF over GST control); with SPIC, 1.24 fold enrichment (6-mer frequency, TF over GST control); with ELF4, 1.19 fold enrichment (6-mer frequency, TF over GST control); with ELK4 it was 1.18 fold enrichment (6-mer frequency, TF over GST control). Moreover, the binding signal was 1.16 fold enrichment (6-mer frequency, TF over GST control) in the experiment with ETV2; 1.11 fold enrichment (6-mer frequency, TF over GST control) in the experiment with ELF3; 1.33 fold enrichment (6-mer frequency, TF over GST control) with CRX; 1.13 fold enrichment (6-mer frequency, TF over GST control) with ETV1; 1.03 fold enrichment (6-mer frequency, TF over GST control) in the experiment with ERF; 1.19 fold enrichment (6-mer frequency, TF over GST control) in the experiment with ETV3L. Besides, the binding signal with ETS2 is 1.19 fold enrichment (6-mer frequency, TF over GST control); with SPDEF, 1.16 fold enrichment (6-mer frequency, TF over GST control); in the experiment with ETV7, 1.23 fold enrichment (6-mer frequency, TF over GST control); in the experiment with ELF5, 1.16 fold enrichment (6-mer frequency, TF over GST control); with ETV3, 1.15 fold enrichment (6-mer frequency, TF over GST control); with ETV6, 1.15 fold enrichment (6-mer frequency, TF over GST control).
